The values below come from PubChem BioAssay.

Unmarked numbers belong to inactive results.

This test can be described thus: cell viability in Huh7 cells, primary screen, cytotoxicity control for HCV replication inhibitor project, CellTiter-Glo luminescence, basal, 48 h (AID 1143).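 Also: Huh7 hepatoma cells carrying a hepatitis C replication reporter with no stimulus; test concentration not given here.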 The note with it: Huh7 HCV replicon, higher = more signal, called active from +8 up or from −8 down.
Consider `CCOC(=O)N1C(c2ccc(OCCCO)cc2)=NC(C(=O)OC)N1C(=O)OCC` (stereo not given), for which the z-score was -2.41.
As to `Cc1ccc(S[C@]2(C(=O)NCC(F)(F)F)CC(=O)N(C3Cc4ccccc4C3)[C@@H]2c2ccc(CO)cc2I)cc1`, the z-score is -1.42.
Consider `[N-]=[N+]=Nc1ccccc1C[C@]1(C(=O)N2CCCCC2)N=C(c2ccc(OCCCO)cc2)O[C@H]1c1ccccc1N=[N+]=[N-]`, for which the z-score is -3.99.
Regarding `C=CCNC(=O)[C@H]1[C@@H]2C(=O)O[C@@H](c3ccccc3)[C@@H](c3ccccc3)N2[C@@H](c2ccc(O)cc2)[C@]12C(=O)Nc1ccc(C#Cc3ccc(OC)cc3)cc12`, the z-score was -3.44.
In the case of `[N-]=[N+]=NCc1ccccc1C[C@]1(C(=O)NCc2ccccc2)COC(c2ccc(OCCCO)cc2)=N1`, the z-score is -5.27.
With `O=C1OCC=C[C@H]2OC34C=CCN(CCN5CCOCC5)C(=O)[C@H]3N(CCCCCCO)C(=O)[C@@H]4[C@@H]12` (stereo not given in full) the figure was -0.39.
As to `[N-]=[N+]=Nc1ccccc1[C@H]1OC(c2ccc(OCCCO)cc2)=N[C@@]1(CCS(=O)(=O)c1ccccc1)C(=O)N1CCOCC1`, the z-score is -2.5.
As to `COC(=O)[C@@]1(Cc2ccccc2)[C@H]2c3cc(C(=O)N(C)C)n(Cc4cc(F)c(F)c(F)c4)c3C[C@H]2CN1C(=O)c1ccccc1`, the z-score is -3.19.
For the compound `O=C1O[C@H](c2ccccc2)[C@H](c2ccccc2)N2[C@H]1[C@@H](C(=O)N1CCCCCCC1)[C@]1(C(=O)Nc3ccc(C#CC4=CCCCC4)cc31)[C@H]2c1ccc(O)cc1`, the z-score is -5.14.
Take `[N-]=[N+]=NCc1ccccc1C[C@]1(C(N)=O)N=C(c2ccc(OCCCO)cc2)O[C@H]1c1ccccc1N=[N+]=[N-]`: the z-score was -1.84.
The result for `C=CCOC(=O)[C@H]1[C@@H]2C(=O)O[C@@H](c3ccccc3)[C@@H](c3ccccc3)N2[C@@H](c2ccc(OCCOC(=O)[C@H]3C[C@H]4C(=O)N[C@@H](CCCC[N+](C)(C)C)C(=O)N4[C@H]3c3ccc(O)cc3)cc2)[C@]12C(=O)Nc1ccccc12` reads -0.236.
Consider `CC(C)NC(=O)[C@@]1(c2ccc([N+](=O)[O-])cc2)CC(=O)N(C(C)C)[C@@H]1c1ccc(CO)cc1`, for which the z-score is -3.49.
`COc1ccc([Si](C)(C)[C@@H]2[C@@H](CCn3cc([C@H](O)c4ccccc4)nn3)O[C@]3(C(=O)N(C)c4ccccc43)[C@H]2C)cc1`: the z-score was -3.85.
For `COCCOC(=O)N1C(=O)[C@@]2(c3cc(C#CC4=CCCCC4)ccc31)[C@H](C(=O)N1CCN(c3ncccn3)CC1)[C@H]1C(=O)O[C@H](c3ccccc3)[C@H](c3ccccc3)N1[C@@H]2c1ccc(OCCO)cc1`, the z-score is -0.922.
With `C=CCOC(=O)[C@@H]1[C@H]2C(=O)O[C@H](c3ccccc3)[C@H](c3ccccc3)N2[C@H](c2ccc(OCCOC(=O)[C@H]3C[C@H]4C(=O)N[C@@H](CC(C)C)C(=O)N4[C@H]3c3cccc(OCCO)c3)cc2)[C@@]12C(=O)Nc1ccc(I)cc12` the figure was -2.48; with `CC(C)N1C(=O)c2ccccc2[C@](C)(C(=O)NCCCN(C)C)[C@@H]1c1ccc(CO)cc1`, 0.17; with `CC(=O)NCCCC[C@@H]1NC(=O)[C@@H]2C[C@H](C(=O)NCCCCCC[N+](C)(C)C)[C@H](c3cccc(OCCO)c3)N2C1=O`, -0.134.
As for `CCCCN1CC=CC23O[C@@H]4C=CCCOC(=O)C4[C@H]2C(=O)N(CCCO)[C@@H]3C1=O` (stereo not given in full), the z-score was -2.05.
The result for `C=CCC(OC(C)=O)[C@@H]1[C@@H](N(Cc2cc3ccccc3o2)C(=O)c2cccc3ccccc23)c2cc(OCCCO)ccc2N1C(=O)Cc1ccc(OC)cc1` (stereo not given in full) reads -1.1; that for `C=CCN1C(=O)[C@]2(COC(c3ccc(OCCCO)cc3)=N2)Cc2ccccc21`, -3.34; that for `C=C[C@H](C)[C@H](OC(=O)Nc1ccc(OC)cc1)c1ccc(O)c2ccccc12`, -3.55.
On to `COc1ccccc1CN1C(=O)c2ccccc2[C@](Cc2ccccc2I)(C(=O)NC2CC2)[C@@H]1c1ccc(CO)cc1`, for which the z-score is -4.58.
With `C=CC[C@@]1(C(N)=O)N=C(c2ccc(OCCCO)cc2)O[C@@H]1c1ccccc1N=[N+]=[N-]`, the z-score is -0.656.
For the compound `CCN(CC)c1ccc(N2CC=CC34O[C@@H]5C=CCOC(=O)[C@@H]5[C@H]3C(=O)N(CCCCCO)[C@@H]4C2=O)cc1` (stereo not given in full), the z-score was -0.286.
Regarding `COCCOC(=O)N1C(=O)[C@@]2(c3cc(C#CCC(C(=O)OC)C(=O)OC)ccc31)[C@H](c1ccc(OCCO)cc1)N1[C@H](c3ccccc3)[C@H](c3ccccc3)OC(=O)[C@H]1[C@@H]2C(=O)NC[C@H](O)c1ccccc1`, the z-score is -1.84.
